The record followed here is PubChem BioAssay (NCATS).

In assay [1] the target is Calcium and integrin-binding protein 1 (Homo sapiens) (UniProt Q99828). Kind of assay: Primary qHTS for Identification of Calcium Integrin Binding Protein 1 (CIB1) Competitor (AID 1508620).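 Note: GST tagged CIB1 binding a fluorescein labelled alphaIIb integrin peptide tracer; top concentration of the series differs between compounds.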 The essentials: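 CIB1-GST (1 uM final) and compound incubated 15 min at room temperature before adding FITC-alphaIIb peptide tracer (100 nM final). Competition for binding read by fluorescence polarization (ex 480, em 540) after another 15 min at room temperature.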
Chain of Calcium and integrin-binding protein 1 (Homo sapiens) (Q99828 whole entry, looked up): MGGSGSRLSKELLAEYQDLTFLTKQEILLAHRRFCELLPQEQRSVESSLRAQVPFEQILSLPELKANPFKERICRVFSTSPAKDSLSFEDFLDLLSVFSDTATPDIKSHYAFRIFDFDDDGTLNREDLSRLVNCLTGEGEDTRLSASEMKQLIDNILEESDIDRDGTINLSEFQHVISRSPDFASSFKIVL
(In general: Quantitative high-throughput screening tests each substance at several concentrations.)

Assay [2] is described as follows: Primary qHTS for small molecule stabilizers of the endoplasmic reticulum resident proteome: Secreted ER Calcium Modulated Protein (SERCaMP) assay (AID 1508630). The essentials:
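The SH-SY5Y reporter protocol was run at 3 concentrations up to 38.3 uM (primary) or 11 concentrations (follow-up): 16 h compound, 100 nM thapsigargin for 4 h, then extracellular luciferase luminescence.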

Assay [3] deals with Cytochrome P450 2D6 (Homo sapiens) (UniProt P10635). Kind of assay: Cytochrome P450 family 2 subfamily D member 6 (CYP2D6) small molecule antagonists: luciferase biochemical (cell-free) qHTS assay (AID 1645840; active = well fitted curve in the direction sought with a large enough effect in the repeat runs; an effect the other way counts as inactive or inconclusive; note: potency is the fitted concentration of half-maximal effect; nearly all actives have a fitted effect of over 55% in size). An outline of the steps:
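P450-Glo CYP2D6 system: proluciferin substrate converted by enzyme to luciferin, read by luminescence proportional to activity. Enzyme-substrate mix with compound 10 min at room temperature, then NADPH regeneration 1 h before detection reagent.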

A short description of assay [4]: Primary qHTS for inhibitors of nuclear receptor binding SET domain protein 2 (NSD2) in an isogenic RCH-ACV NSD2 p.E1099K mutant (9B) (AID 1645876). Note: potency is the fitted concentration of half-maximal effect; nearly all actives have a fitted effect of over 70% in size.
A short description of assay [5]: Primary qHTS for inhibitors of nuclear receptor binding SET domain protein 2 (NSD2) in an RCH-ACV wild type WT cells (2C) (AID 1645877). Note: potency is the fitted concentration of half-maximal effect; nearly all actives have a fitted effect of over 70% in size.
Assay [6] addresses Cytochrome P450 2C9 (Homo sapiens) (UniProt P11712). The assay is described as follows: Cytochrome P450 family 2 subfamily C member 9 (CYP2C9) small molecule antagonists: luciferase biochemical (cell-free) qHTS assay (AID 1645842; active = well fitted curve in the direction sought with a large enough effect in the repeat runs; an effect the other way counts as inactive or inconclusive; note: potency is the fitted concentration of half-maximal effect; nearly all actives have a fitted effect of over 55% in size). The essentials: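 P450-Glo CYP2C9 system: proluciferin substrate with enzyme in mix containing 0.4% BSA, 10 min at room temperature, then NADPH regeneration solution added and incubated 1 h at 37C. Detection reagent stopped reaction; luminescence read after 20 min as RLU.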

Records with an inconclusive call do not appear. Activity calls are given as the source filed them. Unless noted, calls come from the whole dose curve; as a rule, active = well fitted curve in the direction sought with a large enough effect; inconclusive = small, poorly fitted or top-dose-only effect, or another doubt; inactive = no such curve, though single readings can be large; an effect the other way counts as inactive or inconclusive.

Chain of Cytochrome P450 2D6 (Homo sapiens) (P10635 whole entry, looked up): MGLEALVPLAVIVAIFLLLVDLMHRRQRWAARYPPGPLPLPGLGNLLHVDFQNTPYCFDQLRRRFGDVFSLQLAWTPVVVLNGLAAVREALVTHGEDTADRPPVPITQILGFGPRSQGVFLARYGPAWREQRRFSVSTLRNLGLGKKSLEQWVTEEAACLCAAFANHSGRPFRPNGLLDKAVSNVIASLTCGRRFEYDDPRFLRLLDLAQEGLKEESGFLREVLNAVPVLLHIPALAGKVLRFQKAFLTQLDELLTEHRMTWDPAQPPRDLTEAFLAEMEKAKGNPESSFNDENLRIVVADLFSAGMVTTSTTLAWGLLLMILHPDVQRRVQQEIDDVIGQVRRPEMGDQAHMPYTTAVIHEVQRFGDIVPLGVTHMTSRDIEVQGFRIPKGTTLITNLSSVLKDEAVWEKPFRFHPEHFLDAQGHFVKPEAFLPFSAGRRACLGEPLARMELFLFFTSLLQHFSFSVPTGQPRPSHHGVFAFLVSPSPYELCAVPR
Chain of Cytochrome P450 2C9 (Homo sapiens) (P11712 whole entry, looked up): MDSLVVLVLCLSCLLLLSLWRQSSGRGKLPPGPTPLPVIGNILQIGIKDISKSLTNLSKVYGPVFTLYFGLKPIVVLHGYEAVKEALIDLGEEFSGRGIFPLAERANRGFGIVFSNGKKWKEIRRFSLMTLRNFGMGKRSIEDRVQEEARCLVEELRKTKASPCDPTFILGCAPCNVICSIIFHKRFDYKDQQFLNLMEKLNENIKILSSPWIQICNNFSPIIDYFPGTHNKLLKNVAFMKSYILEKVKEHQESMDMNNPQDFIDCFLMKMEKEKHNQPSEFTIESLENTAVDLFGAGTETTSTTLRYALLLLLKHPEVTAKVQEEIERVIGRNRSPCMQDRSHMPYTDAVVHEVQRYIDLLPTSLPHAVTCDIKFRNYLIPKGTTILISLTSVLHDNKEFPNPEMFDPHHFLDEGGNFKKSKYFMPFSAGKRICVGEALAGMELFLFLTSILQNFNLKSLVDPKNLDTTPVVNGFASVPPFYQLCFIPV

In the case of `O=C(C=CC#Cc1cccc(NS(=O)(=O)c2ccccc2)c1)NO`, the Potency result in assay [1] was “inactive”. For the same compound, in assay [2], the result was inactive.

In the case of `C#Cc1cccc(Nc2ncnc3cc(OCCOC)c(OCCO)cc23)c1`, in assay [1], the Potency result is “inactive”. In assay [2], the outcome was inactive. Also, the results for the Potency in assay [3], in assay [4] and in assay [5] were 8.49 µM (active), 14.8 µM (active) and 13.2 µM (active), respectively.

Regarding `CC(C)(N)c1ccc(-c2nc3ccccc3nc2-c2ccccc2)cc1`, the Potency result in assay [1] was “inactive”. For the same compound, in assay [2], the outcome was inactive. The Potency in assay [3] was 15.1 µM (active); in assay [6], 13.5 µM (active); in assay [4] it was 16.3 µM (active); in assay [5], 20.5 µM (active).
